Shown are actives, neighbours in structure and some others; about 2.8% of the full set was active somewhere.
KLK7 zymogen act – activators of human kallikrein-7 zymogen; activation, % at 7 µM; actives 0.9% (n = 370,000); purified proKLK7, EDANS-DABCYL substrate fluorescence; 100% is mature enzyme control, 0% vehicle; P49862;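 active = activation above the mean of all tested compounds plus 3 SD, computed per campaign excluding outliers beyond control limits, cut at about 13% in these data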
Target sequence (P49862 whole entry, looked up): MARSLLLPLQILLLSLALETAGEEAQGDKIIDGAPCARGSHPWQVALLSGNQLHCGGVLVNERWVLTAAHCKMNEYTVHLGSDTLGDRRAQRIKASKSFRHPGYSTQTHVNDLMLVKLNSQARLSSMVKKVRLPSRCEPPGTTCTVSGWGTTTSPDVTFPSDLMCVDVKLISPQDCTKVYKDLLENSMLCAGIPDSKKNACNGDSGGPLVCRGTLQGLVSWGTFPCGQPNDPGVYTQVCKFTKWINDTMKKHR
bovine MsrA act – activators of bovine methionine sulfoxide reductase A | purified bovine MsrA, absorbance read-out | activation, % at 10.6 µM | actives 0.3% (n = 360,000); in the data active = activation above about 7.5%;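 note: 0% = vehicle and 100% = reference activator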
MsrA inhibitor – inhibits bovine methionine sulfoxide reductase A | actives 0.75% (n = 360,000) | AID 651718 | purified bovine MsrA, absorbance read-out | inhibition, % at 15.5 µM; in the data active = inhibition above about 4.5%;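 note: 0% = vehicle wells with enzyme and 100% = reference inhibitor wells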
SMARCA2 activ – activators of SMARCA2 function; MG213 cells, MMTV-luciferase reporter, dexamethasone, overnight; activation, % at 9.1 µM; actives 1% (n = 370,000); AID 652017; in the data active = activation above about 7.8%;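 note: 0% = vehicle wells and 100% = reference activator wells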
KLK7 act conf – proKLK7 activation, confirmation | activation, % at 7 µM | purified proKLK7, EDANS-DABCYL substrate fluorescence; scaled: vehicle 0, mature enzyme 100 | shares compounds with KLK7 zymogen act | AID 686949 | actives 68% (n = 3,200);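 active = activation, as change over the incubation, above the mean of all tested compounds plus 3 SD, cut at about 13% in these data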
EDANS interfere – counter-screen for kallikrein-7 activators: EDANS-DABCYL optical interference | shares compounds with KLK7 zymogen act | EDANS-DABCYL substrate fluorescence interference, no enzyme, 4 h; solvent 0%, active enzyme control 100% | activation, % at 7 µM | actives 80% (n = 3,200);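 active = activation above the all-compound mean plus 3 SD, ignoring values outside control-based bounds, cut at about 4.8% in these data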;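 note: value is the 4 h activation minus the activation read at time zero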
EDANS interf – counter-screen for kallikrein-7 activators: EDANS-DABCYL interference, dose response; shares compounds with KLK7 zymogen act; EDANS-DABCYL peptide fluorescence interference, no enzyme; EC50, µM; actives 20% (n = 250); AID 720493;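 active = compounds that raise the fluorescence signal in this interference counterscreen, with EC50 at or below 10 µM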;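 note: intact quenched peptide substrate alone read at 355 nm excitation and 520 nm emission; signal is fluorescence gain from T0 to T4 after four hours at room temperature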
Starred values were filed as active, the others as inactive; i = inactive; · = no result shown.

SMILES	KLK7 zymogen act	bovine MsrA act	MsrA inhibitor	SMARCA2 activ	KLK7 act conf	EDANS interfere	others
CNC(=S)NNC(=O)c1cccn(Cc2cccc(C(F)(F)F)c2)c1=O	28*	-3	3	-2	89*	84*
COC(=O)c1ccc2c(CCO)c[nH]c2c1	16*	-9	1	1	7	12*
CCOC(=O)c1cc(N2CCCCC2)nc2ccccc12	17*	0	0	5	3	4.9*
O=c1[nH]cccc1-c1nc2ccccc2[nH]1	56*	-3	3	2	66*	75*
CC[C@@H](C)[C@H](NC(=O)Cc1c(C)c2c(cc(C)c3c(C)c(C)oc32)oc1=O)C(=O)O	9	0	3	-4	·	·
CC(=O)Nc1ccc2c(c1)nc1n2CCSC1	-69	-1	0	2	·	·
CCCOc1ccc(-c2c(C(=O)N/N=C/c3ccc(OC)cc3)nnn2-c2nonc2N)cc1	57*	-2	2	-4	-463	-365
O=C(C[C@@H]1C[C@@H]2c3cc(NS(=O)(=O)c4ccc(F)cc4)ccc3O[C@@H]2[C@H](CO)O1)N1CCc2ccccc2C1	0	-6	0	-6	·	·
CCC(C)[C@H](NC(=O)[C@H](Cc1ccccc1)NC(=O)OC(C)(C)C)C(=O)NCc1ccccc1Br (stereo not given in full)	0	·	·	0	·	·
CCc1cc2c(=O)n(CC(C)C)cnc2s1	0	-4	-1	1	·	·
Cc1ccc(C(=O)N/C(=C\c2ccccc2F)c2nc(=S)[nH][nH]2)cc1	1	-2	1	3	·	·
Cc1c(C)c2cc(Cl)c(O)c(CN3CCN(C)CC3)c2oc1=O	76*	0	3	7	64*	69*
Cc1ccccc1-c1ccc2c(c1)[C@@H]1C[C@H](N(C)CC3CCCCC3)[C@H]([C@H](C)O)CN1CC2	13*	·	0	0	6	7.1*
COc1ccc(NC(=O)c2cc3ccccc3o2)cn1	0	-4	0	6	·	·
CCc1cc(=O)oc2c(C)c(O)c(CN(C)C)cc12	65*	1	2	1	58*	67*
Cc1cc(=O)oc2c(CN3CCN(CCO)CC3)c(O)ccc12	120*	-1	4	-1	65*	69*
O=C(Nc1ccc2c(c1)OCO2)NC1CCCCN(Cc2cccc(Cl)c2)C1=O (stereo not given)	0	·	·	-2	·	·
CCN(CC)CCCNC(=O)c1cc2c(=O)n(CC)c3ccccc3c2s1	12	0	2	4	·	·
Cc1ccc(C=Cc2ccccn2)cc1	0	-2	0	1	·	·
COc1ccc(-n2c(SCC(=O)Nc3ccccc3-c3ccccc3)nnc2-c2ccco2)cc1	1	·	·	-6	·	·
CC1=C(C)CS(=O)N(S(=O)(=O)c2ccccc2)C1 (stereo not given)	0	2	-2	1	·	·
CCC(C)[C@H](NC(=O)N1CCCC1)C(=O)OC (stereo not given in full)	0	-3	0	0	·	·
O=c1c2cc(N3CCOCC3)ccc2[nH]c(=S)n1CC1CCCO1 (stereo not given)	32*	-2	0	1	-16	4.7*
Cc1cc(=O)oc2cc(NC(=O)c3ccccc3C(=O)O)ccc12	54*	-7	4	3	14*	16*
CCOc1ccc2nc3sc(C(=O)N4CCOCC4)c(N)c3cc2c1	13*	-2	1	-5	8	6.6*
SMILES	KLK7 zymogen act	bovine MsrA act	MsrA inhibitor	SMARCA2 activ	KLK7 act conf	EDANS interfere	others
CC(/C=C/c1ccc(OCc2ccccc2)cc1)=N\O	0	-5	1	7	·	·
Nc1ccc(Cl)cc1C(=O)OCC(=O)NC1CCS(=O)(=O)C1 (stereo not given)	14*	-7	0	4	23*	19*	EDANS interf=i
CC(C)(C)c1ccc(OCCC(=O)NNC(=O)c2ccncc2)cc1	-1	-10	1	0	·	·
COc1ccccc1C(=O)NC1CCCCN(Cc2ccc(OC(F)(F)F)cc2)C1=O (stereo not given)	0	·	·	-3	·	·
COc1ccncc1-c1ccc(C2=CC(=O)CC(C)(C)C2=O)cc1	3	-1	1	3	·	·
COC(=O)[C@]12CCCCC=C1N(Cc1ccc(OC)cc1)C(=O)[C@@H]2CC(=O)N1CCOCC1	0	·	·	-1	·	·
CCOC(=O)c1cc2c(=O)n3cccc(C)c3nc2n(CCOC)c1=NC(C)=O	15*	-3	0	-7	10	9.4*
O=C1C=C(N2CCOCC2)CO1	1	-3	-1	2	·	·
Cc1c(C2(O)CCCCC2)[nH]c2cnccc12	77*	0	1	1	24*	14*	EDANS interf=>70
Cc1ccc(CN2C(=O)C(C)Nc3ncnc(N4CCN(c5ccccn5)CC4)c32)cc1 (stereo not given)	0	-7	2	1	·	·
CCOC(=O)N1CCN(C(=O)c2cccn3c(=O)c4cc(Br)ccc4nc23)CC1	1	-5	-1	-2	·	·
N#CCc1ccc(-c2cccc3nccn23)cc1	22*	1	2	-5	13*	26*
O=C1c2ccccc2NC(c2ccc(F)cc2)N1Cc1ccco1 (stereo not given)	15*	-14	1	-2	11	19*
C=C1c2cccc(OC)c2O[C@H](C(=O)OCC)[C@@H]1CC(CC)CCCC (stereo not given in full)	1	-11	-1	-3	·	·
CN1CCN(C(=O)c2ccc(-c3cccs3)s2)CC1	32*	-2	2	4	6	5.3*
CCCCC1(C)Nc2ccccc2-c2nc3ccccc3n21 (stereo not given)	63*	4	2	6	-11	-12
O=C1c2cccc3c([N+](=O)[O-])ccc(c23)C(=O)N1c1ccc(Cl)cn1	0	1	0	0	·	·
O=C1c2cccc3c([N+](=O)[O-])ccc(c23)C(=O)N1O	1	-5	2	7	·	·
Nc1ccc(N=Nc2ccccc2O)c(N)c1	40*	-2	0	1	101*	99*
Cc1cccnc1NC(=O)c1ccc([N+](=O)[O-])o1	17*	1	0	-1	19*	21*
CCCC(=O)Nc1ccc(NC(=O)c2ccccc2F)cn1	0	-2	1	-2	·	·
c1cc(-c2ccc(N3CCOCC3)cc2)n2ccnc2c1	79*	-7	3	-3	47*	59*

Bioassay records (PubChem BioAssay)
